Measurements published in PubChem BioAssay (NCI).
About 83,000 compounds went through this panel and 20% of them were active in at least one assay; those are over-represented in the sample as a whole.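 How to read the values: 0–100, growth inhibition (40 = 60% inhibited); 0, no net growth; -100 to 0, cell death (-40 = 40% of starting cells died; -100 = all dead).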 Activity calls are given as the source filed them. The calls were made as follows: active = growth percent below 10; inactive = the rest.

Columns and labels:
Assay in all cases: NCI-60 one-dose screen, 48 h (100 = growth as untreated, 0 = no growth, -100 = all killed)
Conditions in all cases: 10 µM unless noted
[1] = test system: DU-145 prostate
[2] = test system: K-562 leukemia
[3] = test system: MALME-3M melanoma
[4] = test system: MDA-MB-231 breast
[5] = test system: RXF 393 renal
[6] = test system: SF-268 CNS
[7] = test system: SF-295 CNS
[8] = test system: SF-539 CNS
[9] = test system: UACC-257 melanoma
[10] = test system: M14 melanoma

Measured: growth

O=C(Cn1cc(CSc2nc3ccccc3o2)nn1)Nc1ccc([N+](=O)[O-])cc1
inactive: [1] 108% | [2] 92.6% | [3] 104% | [4] 91.5% | [5] 108% | [6] 91.8% | [7] 102% | [8] 101% | [9] 110% | [10] 96.2%

CN(C)c1ccc(/C=C/C2=[N+](C)c3ccccc3C2(C)C)cc1
active: [3] -6.64% | [4] 3.11% | [7] 0.915%
inactive: [1] 25.3% | [2] 14.2% | [5] 39.9% | [6] 20.9% | [8] 16.9% | [9] 12.6% | [10] 18.4%

O=C1c2c(c3c4cccnc4[nH]c3c3ccc4ccccc4c23)C(=O)N1O
inactive: [1] 54.8% | [2] 29.7% | [3] 63.1% | [4] 85.9% | [5] 47.9% | [6] 37.6% | [7] 91.8% | [8] 39.6% | [9] 76.4% | [10] 49%

C=C(C)[C@@H]1CC[C@]2(C#N)CC[C@]3(C)[C@H](CC[C@@H]4[C@@]5(C)CCCNC(C)(C)[C@@H]5CC[C@]43C)[C@@H]12
inactive: [1] 65.5% | [3] 81% | [4] 57.6% | [5] 82.3% | [6] 87.1% | [7] 92.9% | [8] 84% | [9] 70.8% | [10] 64.4%
active: [2] -26.2%

Cc1ccc2c(n1)C[C@H](C(C)(C)O)CC[C@H]2C
inactive: [1] 107% | [2] 101% | [3] 94.4% | [4] 97.1% | [5] 114% | [6] 101% | [7] 93.4% | [8] 100% | [9] 104% | [10] 104%

N#CC1=C(N)Oc2c(ccc3ccccc23)C1c1cc2ccccc2n2nnnc12 (stereo not given)
active: [2] 4.13% | [8] -8.31%
inactive: [1] 19.5% | [3] 53.4% | [4] 32.9% | [5] 11.4% | [6] 26.3% | [7] 10.7% | [9] 47.4% | [10] 12.7%

Oc1ccc(C2OCCO2)c2cccnc12
inactive: [1] 56.7% | [2] 17.3% | [3] 49% | [4] 46.6% | [5] 77% | [6] 31.1% | [7] 86.9% | [8] 36% | [9] 79.2% | [10] 25.8%

CNc1nc2ncc(-c3c(C)noc3C)cc2n1Cc1ccccc1
inactive: [1] 79.4% | [2] 49.3% | [3] 45.4% | [4] 50.3% | [5] 54.1% | [6] 80.7% | [7] 57.4% | [8] 41% | [9] 42.3% | [10] 31.5%

CCOC(=O)CCC(=O)P(=O)(O)O
active: [2] 8.96%
inactive: [1] 114% | [3] 103% | [4] 119% | [5] 122% | [6] 114% | [7] 101% | [8] 101% | [9] 93% | [10] 92.4%

COC1=C(OC)C(=O)C(CCCCCCCCCCO)=C(C)C1=O
inactive: [1] 72% | [2] 45.7% | [3] 87% | [4] 42% | [5] 64% | [6] 64.2% | [7] 77.8% | [8] 74% | [9] 46% | [10] 92.7%

COc1ccc(C2=NN(C=O)C(c3ccc(Oc4nc5c(c(=O)n(C)c(=O)n5C)n4C)c(OC)c3)C2)cc1 (stereo not given)
inactive: [1] 60.9% | [2] 89.9% | [3] 102% | [4] 77.6% | [5] 110% | [6] 57.8% | [7] 75.5% | [8] 110% | [10] 68.9%
active: [9] -10.3%

CC1=NN(c2cccc(Cl)c2)C(=O)/C1=C\C=C\c1ccccc1
active: [5] -87.7%
inactive: [1] 112% | [2] 76.9% | [3] 116% | [4] 13.7% | [6] 75.5% | [7] 101% | [8] 21.6% | [9] 63.3% | [10] 14.4%

O=c1n(C2OC(CO)C(O)C2O)ccc2nccn12 (stereo not given)
inactive: [1] 107% | [2] 102% | [3] 112% | [4] 117% | [5] 162% | [6] 107% | [7] 108% | [8] 112% | [9] 100% | [10] 105%

O=C(OCC(O)C(=O)NC12CC3CC(CC(C3)C1)C2)c1cccc(Br)c1 (stereo not given)
inactive: [1] 105% | [2] 89.4% | [3] 101% | [4] 92% | [5] 110% | [6] 103% | [7] 96.9% | [8] 96.2% | [9] 91.1% | [10] 95.5%

Cn1nc(-c2ccc(Cl)cc2)nc2c(=O)n(C)c(=O)nc1-2
active: [1] -97.5% | [2] -52.7% | [3] -90.1% | [4] -24.9% | [5] -30.8% | [6] -19.8% | [7] -29.6% | [8] -99.2% | [9] -83.4% | [10] -91.9%

CCOc1cc(\C=N/N=C(N)/C(N)=N\N=C/c2ccc(O)c(OCC)c2)ccc1O
inactive: [1] 111% | [2] 83% | [3] 123% | [4] 94.7% | [5] 95.9% | [6] 98.1% | [7] 106% | [8] 112% | [9] 108% | [10] 113%

CNC(=O)c1cc(Oc2ccc3nc(NC(=O)NC(C)C)sc3c2)ccn1
inactive: [1] 98.8% | [3] 86.2% | [4] 79.5% | [5] 95.4% | [6] 89.8% | [7] 77.5% | [8] 76.9% | [9] 73.7% | [10] 50.5%
active: [2] 7.14%

Oc1c(Cl)cc(Cl)c2ccc(CN3CCNCC3)nc12
inactive: [1] 50.8% | [2] 19% | [3] 67.9% | [4] 59.3% | [5] 60.3% | [6] 39.9% | [7] 39.4% | [8] 58.3% | [9] 70.9% | [10] 47.7%

Cc1c(N2CCCCC2)[nH]c2ccccc12
inactive: [1] 120% | [2] 113% | [3] 121% | [4] 121% | [5] 116% | [6] 117% | [7] 89% | [8] 121% | [9] 94% | [10] 105%

COc1cc(C(=O)n2nc(NCCCc3ccccc3)c3cc(N)ccc32)cc(OC)c1OC
inactive: [1] 106% | [2] 88.9% | [3] 100% | [4] 83.1% | [5] 101% | [6] 96.7% | [7] 81% | [8] 93.1% | [9] 120% | [10] 93.6%

C=CCn1c(SCC(=O)Nc2ccc(C(=O)/C=C/c3ccc(Cl)cc3)cc2)nnc1-c1ccccc1
inactive: [1] 93.7% | [2] 76.3% | [3] 98.7% | [4] 101% | [5] 118% | [6] 84.7% | [7] 94.9% | [8] 96.6% | [9] 111% | [10] 94.4%

CCN(CC)CCCC(Nc1c2ccc(Cl)cc2nc2ccc(OC)cc12)c1ccncc1 (stereo not given)
inactive: [1] 70.6% | [2] 32.6% | [3] 76.7% | [4] 59.3% | [5] 65.4% | [6] 77.8% | [7] 89.9% | [8] 62.9% | [9] 114% | [10] 113%

CN1CCN(CC(=O)N(C)c2ccc(N=C(c3ccccc3)c3c(O)[nH]c4ccc([N+](=O)[O-])cc34)cc2)CC1
inactive: [1] 51.3% | [3] 84% | [4] 63.5% | [5] 28.2% | [6] 74.3% | [7] 53.9% | [8] 36.1% | [9] 103% | [10] 36.3%
active: [2] 5.2%

COc1ccc(C2=NN3C(C2)c2cc(Br)ccc2OC3c2ccncc2)cc1 (stereo not given)
inactive: [1] 96.4% | [2] 74.8% | [3] 94% | [4] 85% | [5] 95.4% | [6] 66.2% | [7] 86.5% | [8] 86.2% | [9] 86.2% | [10] 86.8%

COc1cc(C2CC(c3cccc(Nc4ccncc4)c3)=Nc3c(N)ncnc3N2)cc(OC)c1OC (stereo not given)
inactive: [1] 88.3% | [2] 29.3% | [3] 83.7% | [4] 91% | [5] 94.2% | [6] 79% | [7] 95.5% | [8] 94.8% | [9] 88.2% | [10] 90.7%

CCOc1ccc(-c2cc(C3(S(=O)(=O)c4ccc(C)cc4)CC=CC3)on2)cc1
inactive: [1] 101% | [2] 70.9% | [3] 83.6% | [4] 91.8% | [5] 93.6% | [6] 98.6% | [7] 90% | [8] 98.6% | [9] 74.9% | [10] 107%
